# Experimental data as given in PubChem BioAssay (NCATS).
# Inconclusive results are not listed. Active and inactive are the calls of the source. Calls come from the whole dose curve; as a rule, active = well fitted cell-killing curve with a large enough effect; inconclusive = small, poorly fitted or top-dose-only effect, or effect the other way; inactive = no such curve, though single readings can be large or run the other way.
# Test: qHTS of pediatric cancer cell lines to identify multiple opportunities for drug repurposing: Confirmatory screen for RD cells (AID 1347124);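 note: cells exposed to compound for 48 h before viability readout; nearly all actives have a fitted effect of over 65% in size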
# Conditions: RD rhabdomyosarcoma cell viability; series mostly up to 45.9 µM; activity change, negative = cytotoxic: at the top concentration
# Source text: Drug repurposing or repositioning has been offered as a strategy for drug development in oncology programs. This approach has special potential for childhood cancers and other rare or orphan diseases, where the expected return on new drug development has been a disincentive to pharmaceuticals.
# In this project we exploit the poly-pharmacology of drugs to discover new indications via phenotypic screening of a panel of 19 well-characterized cell lines derived from solid tumors seen in children and adolescents. The goal is to identify approved drugs with previously unrecognized anticancer properties that has the potential to reveal new mechanisms and biological processes involved in carcinogenesis or drug resistance. We employed a titration-based paradigm (quantitative high-throughput screening or qHTS), where all compounds were tested at multiple concentrations for their effect on cell viability. Concentration-response curves (CRCs) were derived directly from the primary screen, and both potency and efficacy values were used to identify compounds with robust bioactivity profiles. We screened the NIH Chemical Genomics Center (NCGC) Pharmaceutical Collection (NPC) and Mechanism Interrogation Plate (MIPE) small molecule collections of approved and investigational compounds against these cell lines; and measured metabolically active cells after 48 hours of compound treatment as a proxy for cell viability.
# Assay Submitter: Nathalia J. Martinez, National Center for Advancing Translational Sciences, National Institutes of Health, Rockville, MD, USA; email: natalia.martinez@nih.gov
# [1] Shen, M et al. Quantitative high-throughput phenotypic screening of pediatric cancer cell lines identifies multiple opportunities for drug repurposing. Oncotarget 2017 Dec 19;9(4):4758-4772. PMID 29435139.
# The cells were obtained from University of North Carolina (UNC), Pediatric Preclinical Testing Program (PPT), and Coriell Institute (CI).
# qHTS cell viability assay:
# Cells were assayed in growth media at a density of 500-1,000 cells/well. Five microliters of cells were dispensed into 1,536-well, white, solid-bottom, TC-treated plates (Greiner Bio One) using a multidrop dispenser and incubated at 37 degrees C, 5% CO2, under a humidified atmosphere for 5 hours. Twenty-three nanoliters of compounds and controls (neutral control DMSO or positive control bortezomib at final concentration of 2.3 µM) were subsequently transferred by Kalypsys pintool. For primary screens, the MIPE collection was tested at 11-point dilutions (final concentrations range from 0.78 nM to 46 µM) and the NPC collection at 8-point dilutions (final concentrations range from 0.59 nM to 46 µM). Compounds tested in follow-up screens were assayed at 11-point dilutions. Cells were incubated for 48 hours, followed by addition of 3 µL of CellTiter-Glo (Promega). After a 15 min incubation at room temperature, samples were analyzed for luminescence intensity using a ViewLux High-throughput CCD imager equipped with clear filters.
# % is set by controls: 0 for no effect and ±100 for the full control effect; potency is the fitted concentration of half-maximal effect.
Structure (SMILES),"activity change, negative = cytotoxic",Potency
CC1CCc2c(N3CCC(O)CC3)c(F)cc3c(=O)c(C(=O)O)cn1c23 (configuration not stated),11.2% (inactive),–
O=C(Oc1cccc2cccnc12)c1ccccc1,-9.57% (inactive),–
CN(C)C(=O)Nc1ccc(Cl)c(Cl)c1,4.41% (inactive),–
CCN(CC)CCOc1ccc2c(c1)C(=O)c1cc(OCCN(CC)CC)ccc1-2,-63.5% (inactive),–
O=C(CCCN1CC=C(n2c(=O)[nH]c3ccccc32)CC1)c1ccc(F)cc1,10.6% (inactive),–
C[C@@]12C(=O)OC(=O)[C@]1(C)C1CCC2O1,–,6.57 µM (active)
CCCCCCCCCCCCOCCOCCOCCOCCOCCOCCOCCOCCOCCO,2.74% (inactive),–
CCN[C@@H]1C[C@H](N)[C@@H](OC2OC(CN)=CCC2N)[C@H](O)[C@H]1O[C@H]1OC[C@](C)(O)[C@H](NC)[C@H]1O (some centres not stated),11.8% [at 0.556 µM] (inactive),–
Nc1nc(Cl)nc2c1ncn2[C@@H]1O[C@H](CO)[C@@H](O)[C@@H]1F,-20.7% (inactive),–
NC(N)=NN=C(/C=C/c1ccc([N+](=O)[O-])o1)/C=C/c1ccc([N+](=O)[O-])o1,–,4.14 µM (active)
O=[N+]([O-])c1ccc(/C=N\O)o1,–,0.414 µM (active)
COc1ccc(C(=O)c2ccccc2)c(O)c1,5.03% (inactive),–
